# From ChEMBL document CHEMBL3988442, “University of Dundee, Small-Polar-MMV Screening Library” (2021)
# For some of these results: Measured potencies and affinities stand elsewhere.
# How the values were obtained:
# Design in all cases: scale not given: direction of the effect not stated beside the values
# [1] = biological target: Protein translocase subunit SecA (Escherichia coli (strain K12)) (UniProt P10408); assay: Assay to Identify E. coli SecA ATPase Inhibitors; format: functional; details: 30 µM
# Sequence of Protein translocase subunit SecA (Escherichia coli (strain K12)) (P10408 whole entry): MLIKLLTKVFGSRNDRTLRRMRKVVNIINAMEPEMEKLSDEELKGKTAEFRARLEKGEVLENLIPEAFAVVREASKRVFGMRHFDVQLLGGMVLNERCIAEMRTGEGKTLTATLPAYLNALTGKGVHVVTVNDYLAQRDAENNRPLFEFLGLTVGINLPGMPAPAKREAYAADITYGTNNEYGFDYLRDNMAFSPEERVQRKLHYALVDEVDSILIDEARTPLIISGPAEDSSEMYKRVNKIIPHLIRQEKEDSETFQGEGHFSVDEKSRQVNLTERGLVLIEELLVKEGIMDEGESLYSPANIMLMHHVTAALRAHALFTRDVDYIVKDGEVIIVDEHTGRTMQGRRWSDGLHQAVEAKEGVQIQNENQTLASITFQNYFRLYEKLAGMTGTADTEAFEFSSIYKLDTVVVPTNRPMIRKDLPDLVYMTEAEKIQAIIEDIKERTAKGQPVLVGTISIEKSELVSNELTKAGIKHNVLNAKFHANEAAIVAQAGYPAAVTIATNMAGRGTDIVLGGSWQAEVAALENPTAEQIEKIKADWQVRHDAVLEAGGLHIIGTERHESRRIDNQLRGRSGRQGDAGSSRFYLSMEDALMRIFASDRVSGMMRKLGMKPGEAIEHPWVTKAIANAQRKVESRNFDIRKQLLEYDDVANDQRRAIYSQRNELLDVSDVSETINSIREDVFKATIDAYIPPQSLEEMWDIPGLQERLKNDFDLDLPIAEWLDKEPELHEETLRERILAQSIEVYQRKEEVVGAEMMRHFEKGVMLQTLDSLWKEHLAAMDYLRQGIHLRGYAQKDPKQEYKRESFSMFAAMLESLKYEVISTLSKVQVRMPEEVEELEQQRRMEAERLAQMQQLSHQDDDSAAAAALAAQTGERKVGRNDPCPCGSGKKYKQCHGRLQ
# [2] = biological target: T1, Ubiquitin-activating enzyme e1, putative (Leishmania donovani (strain BPK282A1)) (UniProt E9BSI1); assay: Leishmania donovani Ubiquitin Activating Enzyme (LdE1); format: functional; details: 30 µM
# T1 sequence (whole entry): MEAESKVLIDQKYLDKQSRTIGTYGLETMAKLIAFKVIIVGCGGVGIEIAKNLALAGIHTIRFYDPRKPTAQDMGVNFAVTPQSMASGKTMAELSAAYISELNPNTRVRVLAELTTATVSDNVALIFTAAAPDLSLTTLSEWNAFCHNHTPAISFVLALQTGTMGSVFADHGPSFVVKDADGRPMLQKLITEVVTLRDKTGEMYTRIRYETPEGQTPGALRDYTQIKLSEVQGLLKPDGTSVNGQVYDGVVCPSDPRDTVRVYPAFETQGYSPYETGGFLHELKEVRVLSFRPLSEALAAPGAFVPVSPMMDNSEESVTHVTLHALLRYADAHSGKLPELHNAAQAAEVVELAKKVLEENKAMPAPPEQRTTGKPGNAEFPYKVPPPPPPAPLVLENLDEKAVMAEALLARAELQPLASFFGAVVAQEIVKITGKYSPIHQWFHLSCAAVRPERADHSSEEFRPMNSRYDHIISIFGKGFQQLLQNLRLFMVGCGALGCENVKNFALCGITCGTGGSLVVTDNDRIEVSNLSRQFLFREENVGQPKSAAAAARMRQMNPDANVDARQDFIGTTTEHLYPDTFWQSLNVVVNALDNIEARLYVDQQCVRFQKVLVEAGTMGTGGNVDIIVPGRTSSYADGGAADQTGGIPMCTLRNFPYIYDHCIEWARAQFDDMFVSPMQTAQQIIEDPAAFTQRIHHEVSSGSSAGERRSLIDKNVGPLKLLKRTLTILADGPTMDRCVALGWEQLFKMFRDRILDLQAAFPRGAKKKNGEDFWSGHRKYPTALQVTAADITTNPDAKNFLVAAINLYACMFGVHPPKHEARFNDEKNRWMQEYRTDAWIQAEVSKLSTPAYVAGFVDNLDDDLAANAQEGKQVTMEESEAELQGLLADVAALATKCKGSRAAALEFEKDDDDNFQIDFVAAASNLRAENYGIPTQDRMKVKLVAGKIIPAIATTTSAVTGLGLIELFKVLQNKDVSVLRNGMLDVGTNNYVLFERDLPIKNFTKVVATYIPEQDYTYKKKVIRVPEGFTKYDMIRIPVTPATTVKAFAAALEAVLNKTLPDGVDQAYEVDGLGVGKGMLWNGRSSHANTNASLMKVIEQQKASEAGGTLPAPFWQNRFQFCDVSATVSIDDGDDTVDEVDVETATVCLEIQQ
# [3] = biological target: AMP-activated protein kinase, AMPK (Homo sapiens) (UniProt P54646+O43741+P54619+Q9UGJ0+Q9Y478+Q13131+Q9UGI9); assay: AMP-dependent Kinase enzyme assay. An in vitro enzyme assay that detects ADP turnover that is directly proportional to AMPK activity. This uses naive AMPK that is activated during the assay with MK-8722; format: functional; details: 30 µM
# [4] = biological target: Sialic acid-binding Ig-like lectin 9 (Homo sapiens) (UniProt Q9Y336); assay: Hs-Siglec9 ALPHAscreen SOP 20170721; details: 10 µM
# Sequence of Sialic acid-binding Ig-like lectin 9 (Homo sapiens) (Q9Y336 whole entry): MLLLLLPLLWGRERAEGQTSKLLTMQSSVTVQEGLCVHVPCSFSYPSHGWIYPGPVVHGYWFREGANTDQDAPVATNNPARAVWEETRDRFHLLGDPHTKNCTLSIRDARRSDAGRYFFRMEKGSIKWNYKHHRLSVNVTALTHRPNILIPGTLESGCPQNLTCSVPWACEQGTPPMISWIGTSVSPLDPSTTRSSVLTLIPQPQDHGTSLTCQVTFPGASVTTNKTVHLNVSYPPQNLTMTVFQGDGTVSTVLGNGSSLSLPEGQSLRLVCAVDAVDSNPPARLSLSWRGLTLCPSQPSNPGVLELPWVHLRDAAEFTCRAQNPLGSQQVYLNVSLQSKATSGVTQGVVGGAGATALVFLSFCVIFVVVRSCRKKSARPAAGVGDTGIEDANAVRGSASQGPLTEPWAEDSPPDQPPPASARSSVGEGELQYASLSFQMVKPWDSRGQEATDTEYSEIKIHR
# Trypanosoma cruzi = assay: Trypanosoma cruzi phosphomannomutase and mannose-1-phosphate guanylyltransferase assay; format: functional; details: 10 µM
# [5] = biological target: T2, Arginase-2, mitochondrial (Homo sapiens) (UniProt P78540); assay: in vitro enzyme assay to detect the production of urea directly proportional to the activity of Arginase II; format: functional; details: 33.3 µM; also: in the data most compounds retested in dose-response had high values
# T2 sequence (whole entry): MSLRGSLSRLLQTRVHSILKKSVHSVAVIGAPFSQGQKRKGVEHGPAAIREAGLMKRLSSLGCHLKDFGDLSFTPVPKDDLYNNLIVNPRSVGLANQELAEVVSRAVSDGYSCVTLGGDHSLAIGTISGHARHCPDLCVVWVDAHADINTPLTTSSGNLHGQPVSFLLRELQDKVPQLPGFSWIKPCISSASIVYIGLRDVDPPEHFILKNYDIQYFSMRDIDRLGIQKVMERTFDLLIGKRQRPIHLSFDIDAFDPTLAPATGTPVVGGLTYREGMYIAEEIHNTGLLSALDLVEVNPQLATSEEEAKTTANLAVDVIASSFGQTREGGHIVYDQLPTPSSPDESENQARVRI
# [6] = biological target: T3, Proteasome subunit beta (Trypanosoma cruzi) (UniProt O96673); assay: Trypanosoma cruzi proteasome chymotrypsin-like activity (TcProtChymo) assay.; also: in the data most compounds retested in dose-response had high values; format: functional; details: 9.37 µM
# T3 sequence (whole entry): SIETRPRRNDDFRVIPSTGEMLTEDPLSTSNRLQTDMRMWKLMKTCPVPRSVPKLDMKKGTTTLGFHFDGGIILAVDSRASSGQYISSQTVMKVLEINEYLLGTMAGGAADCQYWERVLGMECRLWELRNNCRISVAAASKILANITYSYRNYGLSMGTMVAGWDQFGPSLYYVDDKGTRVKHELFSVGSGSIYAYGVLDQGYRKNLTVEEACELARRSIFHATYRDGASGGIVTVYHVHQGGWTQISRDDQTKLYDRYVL
# Homo sapiens = species on record: Homo sapiens; assay: To identify inhibition of the IFN signalling (Jak-Stat) pathway via expression of an eGFP reporter gene under the control of an IFN-stimulated response element (ISRE) containing MxA promoter.; format: functional; details: 30 µM
# [7] = biological target: T4, Tyrosyl-tRNA synthetase, putative (Trypanosoma cruzi (strain CL Brener)) (UniProt Q4DSP6); assay: Trypanosoma cruzi tyrosyl tRNA synthetase (TcYRS) _High Tyrosine SOP; format: functional; details: 30 µM; also: in the data most compounds retested in dose-response had high values
# T4 sequence (whole entry): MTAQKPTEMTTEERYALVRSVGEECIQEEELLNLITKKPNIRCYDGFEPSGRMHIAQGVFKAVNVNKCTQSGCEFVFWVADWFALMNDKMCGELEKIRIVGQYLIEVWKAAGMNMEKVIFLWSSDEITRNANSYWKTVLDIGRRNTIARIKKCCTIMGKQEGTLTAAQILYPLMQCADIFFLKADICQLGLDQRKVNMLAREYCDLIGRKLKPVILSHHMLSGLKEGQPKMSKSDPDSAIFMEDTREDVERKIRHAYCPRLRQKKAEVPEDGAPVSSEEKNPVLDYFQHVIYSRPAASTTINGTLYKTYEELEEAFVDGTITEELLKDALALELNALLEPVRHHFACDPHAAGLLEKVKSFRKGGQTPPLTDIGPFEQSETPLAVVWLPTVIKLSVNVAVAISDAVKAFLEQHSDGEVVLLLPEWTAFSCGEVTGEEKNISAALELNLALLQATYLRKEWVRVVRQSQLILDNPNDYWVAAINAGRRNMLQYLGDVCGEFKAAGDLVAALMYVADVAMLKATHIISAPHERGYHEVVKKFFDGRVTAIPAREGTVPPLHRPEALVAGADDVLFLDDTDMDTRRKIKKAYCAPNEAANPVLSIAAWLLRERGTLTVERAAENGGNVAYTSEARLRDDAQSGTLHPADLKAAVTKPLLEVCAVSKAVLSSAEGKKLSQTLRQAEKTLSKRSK
# [8] = biological target: T4, Tyrosyl-tRNA synthetase, putative (Trypanosoma cruzi (strain CL Brener)); assay: Trypanosoma cruzi tyrosyl tRNA synthetase (TcYRS) SOP; format: functional; details: 30 µM
# [9] = biological target: Chromo domain-containing protein 1 (Saccharomyces cerevisiae (strain ATCC 204508 / S288c) (Baker's yeast)) (UniProt P32657); assay: ScCHD-1 Enzyme Inhibition Assay; format: functional; details: 30 µM; also: in the data most compounds retested in dose-response had high values
# Sequence of Chromo domain-containing protein 1 (Saccharomyces cerevisiae (strain ATCC 204508 / S288c) (Baker's yeast)) (P32657 whole entry, the tested form may be a part): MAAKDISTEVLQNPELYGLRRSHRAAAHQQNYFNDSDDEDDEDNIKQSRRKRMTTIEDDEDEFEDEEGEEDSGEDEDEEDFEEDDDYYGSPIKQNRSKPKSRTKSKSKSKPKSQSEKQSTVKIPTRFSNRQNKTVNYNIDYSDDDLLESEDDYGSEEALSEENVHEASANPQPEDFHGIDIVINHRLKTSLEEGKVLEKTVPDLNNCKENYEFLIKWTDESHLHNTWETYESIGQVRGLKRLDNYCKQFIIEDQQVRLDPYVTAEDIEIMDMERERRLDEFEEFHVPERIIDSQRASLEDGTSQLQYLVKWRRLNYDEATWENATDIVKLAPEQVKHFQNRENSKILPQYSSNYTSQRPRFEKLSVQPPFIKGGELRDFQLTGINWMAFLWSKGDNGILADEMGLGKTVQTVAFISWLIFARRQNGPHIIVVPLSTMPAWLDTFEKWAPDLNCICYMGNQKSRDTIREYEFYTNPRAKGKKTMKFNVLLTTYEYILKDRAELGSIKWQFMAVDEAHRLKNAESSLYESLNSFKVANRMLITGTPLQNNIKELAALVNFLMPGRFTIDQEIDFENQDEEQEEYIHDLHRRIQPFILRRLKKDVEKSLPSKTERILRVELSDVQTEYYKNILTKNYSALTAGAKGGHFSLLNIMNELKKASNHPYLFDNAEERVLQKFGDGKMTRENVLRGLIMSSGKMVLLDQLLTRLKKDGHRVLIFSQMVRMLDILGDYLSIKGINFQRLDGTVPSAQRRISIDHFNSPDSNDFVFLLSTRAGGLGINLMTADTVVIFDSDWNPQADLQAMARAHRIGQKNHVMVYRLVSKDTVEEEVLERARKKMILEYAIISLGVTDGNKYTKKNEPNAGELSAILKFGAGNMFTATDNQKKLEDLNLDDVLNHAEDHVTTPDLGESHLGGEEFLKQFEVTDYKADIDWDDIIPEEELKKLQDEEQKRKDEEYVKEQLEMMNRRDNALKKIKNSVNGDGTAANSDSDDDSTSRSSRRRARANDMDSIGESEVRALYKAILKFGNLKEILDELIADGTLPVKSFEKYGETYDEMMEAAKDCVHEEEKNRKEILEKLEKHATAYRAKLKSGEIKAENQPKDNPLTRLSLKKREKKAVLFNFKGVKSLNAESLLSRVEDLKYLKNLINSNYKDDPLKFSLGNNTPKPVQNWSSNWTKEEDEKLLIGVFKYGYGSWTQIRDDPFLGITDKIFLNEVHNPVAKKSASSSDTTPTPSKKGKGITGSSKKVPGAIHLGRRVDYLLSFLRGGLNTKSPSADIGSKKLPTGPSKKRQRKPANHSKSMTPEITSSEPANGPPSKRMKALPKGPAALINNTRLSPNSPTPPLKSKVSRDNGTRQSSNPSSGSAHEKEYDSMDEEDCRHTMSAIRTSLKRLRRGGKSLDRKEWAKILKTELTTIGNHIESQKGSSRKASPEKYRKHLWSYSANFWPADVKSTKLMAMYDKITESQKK
compound,measurement,setting,value
CCc1ncnc2c1CCN(C(=O)N1CCCC1)CC2,Percent Effect,[1],-5.11%
same,Percent Effect,[2],0%
same,Percent Effect,[3],4.79%
same,Percent Effect,[4],8.2%
same,Percent Effect,Trypanosoma cruzi,-2.7%
same,Percent Effect,[5],-10.9%
same,Percent Effect,[6],12.3%
same,Percent Effect,Homo sapiens,1.54%
same,Percent Effect,[7],-3.12%
same,Percent Effect,[8],-5%
same,Percent Effect,[9],2.94%
CCOc1ccc(Cl)cc1C1CCCN1 (stereo unspecified),Percent Effect,[1],-3.13%
same,Percent Effect,[2],10.5%
same,Percent Effect,[3],4%
same,Percent Effect,[4],1.21%
same,Percent Effect,Trypanosoma cruzi,3.21%
same,Percent Effect,[5],-11.8%
same,Percent Effect,[6],13.5%
same,Percent Effect,Homo sapiens,2.15%
same,Percent Effect,[7],0%
same,Percent Effect,[8],7.79%
same,Percent Effect,[9],-2.96%
CCc1n[nH]c(C2CN(C(=O)c3cnc[nH]3)CCO2)n1 (stereo unspecified),Percent Effect,[1],-4.08%
same,Percent Effect,[2],7.79%
same,Percent Effect,[3],7.86%
same,Percent Effect,[4],7.55%
same,Percent Effect,Trypanosoma cruzi,0.686%
same,Percent Effect,[5],4.84%
same,Percent Effect,[6],9.62%
same,Percent Effect,Homo sapiens,1.28%
same,Percent Effect,[7],2.86%
same,Percent Effect,[8],-11.8%
same,Percent Effect,[9],-9.8%
O=c1oc(-c2cccs2)nn1CC(O)c1ccc(F)cc1 (stereo unspecified),Percent Effect,[1],-3.82%
same,Percent Effect,[2],0%
same,Percent Effect,[3],-2.3%
same,Percent Effect,[4],3.88%
same,Percent Effect,Trypanosoma cruzi,3.41%
same,Percent Effect,[5],-1.04%
same,Percent Effect,[6],13.9%
same,Percent Effect,Homo sapiens,18.7%
same,Percent Effect,[7],6.01%
same,Percent Effect,[8],18.5%
same,Percent Effect,[9],-5.35%
Cc1cc(CN(C)C2CCCN(c3cccnn3)C2)on1 (stereo unspecified),Percent Effect,[1],-4.98%
same,Percent Effect,[2],-2.67%
same,Percent Effect,[3],-10.6%
same,Percent Effect,[4],-0.639%
same,Percent Effect,Trypanosoma cruzi,4.19%
same,Percent Effect,[5],1.56%
same,Percent Effect,[6],16.2%
same,Percent Effect,Homo sapiens,-1.53%
same,Percent Effect,[7],11.5%
same,Percent Effect,[8],13.6%
same,Percent Effect,[9],-1.67%
CC(CNC(=O)c1ccccc1Oc1cccnc1)N(C)C (stereo unspecified),Percent Effect,[1],-2.21%
same,Percent Effect,[2],10.8%
same,Percent Effect,[3],-2.99%
same,Percent Effect,[4],12.9%
same,Percent Effect,Trypanosoma cruzi,5.41%
same,Percent Effect,[5],-0.476%
same,Percent Effect,[6],5.69%
same,Percent Effect,Homo sapiens,-6.47%
same,Percent Effect,[7],3.7%
same,Percent Effect,[8],9.76%
same,Percent Effect,[9],-1.53%
CN1CC(=O)N(c2cccnc2)CC12CCN(C(=O)C1CCCCC1)C2 (stereo unspecified),Percent Effect,[1],0.868%
same,Percent Effect,[2],10.7%
same,Percent Effect,[3],6.75%
same,Percent Effect,[4],12.8%
same,Percent Effect,Trypanosoma cruzi,-1.74%
same,Percent Effect,[5],-72.9%
same,Percent Effect,[6],12.3%
same,Percent Effect,Homo sapiens,24%
same,Percent Effect,[7],3.12%
same,Percent Effect,[8],2.5%
same,Percent Effect,[9],-2.49%
Cc1cc(C)n(CC2CCCN2C(=O)CCCNc2ncccn2)n1 (stereo unspecified),Percent Effect,[1],-3.06%
same,Percent Effect,[2],5.26%
same,Percent Effect,[3],1.29%
same,Percent Effect,[4],7.88%
same,Percent Effect,Trypanosoma cruzi,3.01%
same,Percent Effect,[5],1.15%
same,Percent Effect,[6],5.68%
same,Percent Effect,Homo sapiens,-8.34%
same,Percent Effect,[7],6.37%
same,Percent Effect,[8],9.76%
same,Percent Effect,[9],-0.0349%
CCN1C[C@@H]2[C@@H](OC)CCN(S(=O)(=O)c3ccccc3)[C@@H]2C1,Percent Effect,[1],-1.54%
same,Percent Effect,[2],16%
same,Percent Effect,[3],3.6%
same,Percent Effect,[4],-7.4%
same,Percent Effect,Trypanosoma cruzi,-7.48%
same,Percent Effect,[5],0.233%
same,Percent Effect,[6],11.4%
same,Percent Effect,Homo sapiens,-3.22%
same,Percent Effect,[7],1.06%
same,Percent Effect,[8],6.41%
same,Percent Effect,[9],-5.54%
CSCCC1c2nc[nH]c2CCN1Cc1ccnc2ccccc12 (stereo unspecified),Percent Effect,[1],-3.26%
same,Percent Effect,[2],10.7%
same,Percent Effect,[3],-26.6%
same,Percent Effect,[4],14.2%
same,Percent Effect,Trypanosoma cruzi,4.38%
same,Percent Effect,[5],5.73%
same,Percent Effect,[6],25.5%
same,Percent Effect,Homo sapiens,10.9%
same,Percent Effect,[7],9.29%
same,Percent Effect,[8],6.17%
same,Percent Effect,[9],-4.91%
O=C(Nc1cccc(CNCc2csc(Br)c2)c1)C1CC1,Percent Effect,[1],-8.41%
same,Percent Effect,[2],23.7%
same,Percent Effect,[3],-5.54%
same,Percent Effect,[4],-1.24%
same,Percent Effect,Trypanosoma cruzi,5.32%
same,Percent Effect,[5],2.16%
same,Percent Effect,[6],7.19%
same,Percent Effect,Homo sapiens,37.8%
same,Percent Effect,[7],3.45%
same,Percent Effect,[8],25.9%
same,Percent Effect,[9],-8.55%
